± gives the standard deviation.
Legend:
[1] = tested on: MILI (PIWIL2) piRISC loaded with L1MC piRNA (26 nt); assay: pre-steady-state target cleavage rate (min^-1); guide: L1MC piRNA 5'p-UAACUAAAUACUAUGCAAGCUGUAGG; higher = faster piRNA-guided slicing of the target;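 further: 1 nM active piRISC with 0.1 nM target library at 33 °C single turnover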
Outline: (§1)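 In this Cleave-'n-Seq assay, uncleaved targets were sequenced and normalised to depth and to weakly complementary targets. They came from a transcribed, DNA-blocked target RNA library […] mixed with 1 nM active affinity-purified piRISC carrying one synthetic guide, with or without 500 nM GTSF1 partner protein, in HEPES–potassium acetate buffer at 33 °C for 0–8 or 0–960 min. After three trials were pooled and k3 was capped at 0.0001 min^-1, the pre-steady-state cleavage rate was obtained from a burst-and-steady-state fit.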

[2] = tested on: EfPiwi piRISC loaded with L1MC piRNA (26 nt); assay: pre-steady-state target cleavage rate (min^-1); auxiliary factor: 500 nM Ephydatia muelleri Gtsf1; guide: L1MC piRNA 5'p-UAACUAAAUACUAUGCAAGCUGUAGG; MIWI and MILI are mouse PIWI proteins and EfPiwi is from a freshwater sponge; tags in brackets are library labels; higher = faster piRNA-guided slicing of the target
Outline: as §1

[3] = auxiliary factor: 500 nM mouse GTSF1
[4] = auxiliary factor: none (no GTSF1)

Sequence | pre-steady-state target cleavage rate [1, 3] | pre-steady-state target cleavage rate [1, 4] | pre-steady-state target cleavage rate [2]
UCCUGGAUGUCCUGCAUAGUAUUUAGUUA | 0.094 ± 0.013 | 0.00628 ± 0.0019 | 0.00358 ± 0.0026
UCCUGCUACAGCUUGAUAGUAUUUAGUUA | 0.133 ± 0.017 | 0.00396 ± 0.0021 | 0.00658 ± 0.0031
UCCUGGAUCAGCUUGCAUUGUAAUUAGUUA | 0.097 ± 0.011 | 0.00466 ± 0.0022 | 0.00179 ± 0.0017
UCCUCCUACAACUUGCAUAGUAUUUAGUUA | 0.266 ± 0.019 | 0.0079 ± 0.0018 | 0.0806 ± 0.024
UCCUGCUACUGCUUGCUUAGUAUUUAGUUA | 0.202 ± 0.022 | 0.00589 ± 0.002 | 0.0076 ± 0.0022
UCCUGGAACAGCUUGCAUAGUAUUCAGUUA | 0.228 ± 0.042 | 0.00292 ± 0.0026 | 0.00333 ± 0.0018
UCCUGGAUCAGCUAGGAUAGUAUUUAGUUA | 0.178 ± 0.013 | 0.00609 ± 0.0017 | 0.00257 ± 0.002
UCCUCCUACAGCUUGCAUAGUAUAAUGUUA | 0.158 ± 0.026 | 0.00294 ± 0.0027 | 0.00388 ± 0.0022
UCCUCCUUGAGCUUGCAUAGUAUUUAGUAA | 0.217 ± 0.025 | 0.00389 ± 0.0017 | 0.00719 ± 0.0026
UCCUGCUACUGCUAGCAUAGUAUUUAGUUA | 0.253 ± 0.017 | 0.0054 ± 0.0023 | 0.0129 ± 0.0034
UCCUCCUACACCUUGCAUUGUAUUUAGUUA | 0.184 ± 0.021 | 0.0078 ± 0.002 | 0.0139 ± 0.0056
UCCUGGAUGUGCUUUGCAUAGUAUUUAGUUA | 0.157 ± 0.016 | 0.0132 ± 0.0033 | 0.00805 ± 0.003
UCCUGCUACUGCUUGCAUAGUAAUUAGUUA | 0.175 ± 0.023 | 0.00358 ± 0.0023 | 0.00587 ± 0.0019
UCCUGGAUGUCCGUGCAUAGUAUUUAGUUA | 0.0403 ± 0.011 | 0.00675 ± 0.0027 | 0.00483 ± 0.0024
UCCUCCUACAGCUUGCAUAGUAUUUACUUA | 0.206 ± 0.039 | 0.00429 ± 0.0025 | 0.0042 ± 0.0034
UCCUGGAUGUCGUUUGCAUAGUAUUUAGUUA | 0.13 ± 0.013 | 0.00976 ± 0.0036 | 0.0445 ± 0.013
UCCUGGAUUAGCUUGCAUAGUAUUUAGUUA | 0.232 ± 0.016 | 0.00961 ± 0.0024 | 0.0447 ± 0.011
UCCUCCUACAGAUUGCAUAGUAUUUAGUUA | 0.236 ± 0.014 | 0.00814 ± 0.0018 | 0.0555 ± 0.014
UCCUCCCACAGCUUGCAUAGUAUUUAGUUA | 0.296 ± 0.015 | 0.00691 ± 0.0024 | 0.128 ± 0.029
UCCUGGAUGUCGAAGCAUAGUAUUUAGUUA [g2:g16:cont:t1A] | 0.0359 ± 0.0067 | 0.00487 ± 0.0016 | 0.00352 ± 0.002
UCCUCCUACAGCUUGCAUAGUAUUUAGUCA | 0.303 ± 0.025 | 0.00856 ± 0.0028 | 0.00693 ± 0.003
UCCUGCUACAGCUUGCAUAGUAUUAAGUUA | 0.245 ± 0.028 | 0.0047 ± 0.0024 | 0.0064 ± 0.0019
UCCUGGAUCAGCUUGCAUAGUAUUAAGUUA | 0.262 ± 0.026 | 0.00729 ± 0.0019 | 0.0323 ± 0.0094
UCCUGGAUGUGCUUGCAUUGUAUUUAGUUA | 0.0666 ± 0.013 | 0.00523 ± 0.0031 | 0.00484 ± 0.0027
UCCUCCUACAGCUUGCAAAGUAAUUAGUUA | 0.116 ± 0.012 | 0.00331 ± 0.0024 | 0.00531 ± 0.0022

Sequence | pre-steady-state target cleavage rate [1, 3] | pre-steady-state target cleavage rate [1, 4] | pre-steady-state target cleavage rate [2]
UCCUCCUACAGCAUGCAUAGUAUUUAGUAA | 0.231 ± 0.019 | 0.00366 ± 0.0021 | 0.00521 ± 0.0023
UCCUGGUAAAGCUUGCAUAGUAUUUAGUUA | 0.183 ± 0.017 | 0.00996 ± 0.0023 | 0.00606 ± 0.002
UCCUGGAACAGGUUGCAUAGUAUUUAGUAA | 0.232 ± 0.02 | 0.00824 ± 0.0023 | 0.00828 ± 0.0031
UCCUGCUACAGCUUGCAUAGUAUUAGUUA | 0.222 ± 0.026 | 0.0027 ± 0.0027 | 0.00404 ± 0.0022
UCCUGGUAAGCUUGCAUAGUAUUUAGUUA | 0.273 ± 0.017 | 0.0137 ± 0.0032 | 0.0168 ± 0.0044
UCCUCCUACAGGAAGCAUAGUAUUUAGUUA | 0.292 ± 0.011 | 0.00603 ± 0.0024 | 0.0159 ± 0.0041
UCCUGGAUGUCGUUGCAUAGUAUUUAGUUA [g2:g18:cont:t1A] | 0.164 ± 0.013 | 0.0106 ± 0.0029 | 0.00621 ± 0.0026
UCCUCCUACAGCUUGGAUAGUAUUAAGUUA | 0.134 ± 0.017 | 0.00275 ± 0.0027 | 0.00905 ± 0.0043
UCCUGGAAGAGCUUGCAUUGUAUUUAGUUA | 0.208 ± 0.011 | 0.00838 ± 0.0031 | 0.0104 ± 0.0029
UCCUCCUACAGGUAGCAUAGUAUUUAGUUA | 0.273 ± 0.013 | 0.00904 ± 0.0021 | 0.0265 ± 0.006
UCCUGGAUCAGCUUGCAUAGUAUUUAGUUG [g2:g22:cont:t1G] | 0.285 ± 0.018 | 0.00983 ± 0.0019 | 0.0209 ± 0.0054
UCCUGCUACAGCUUGCUUUGUAUUUAGUUA | 0.183 ± 0.015 | 0.00494 ± 0.0021 | 0.00538 ± 0.003
UCCUGGAACACCUUGCUUAGUAUUUAGUUA | 0.155 ± 0.028 | 0.00581 ± 0.0019 | 0.0036 ± 0.0033
UCCUGGGACAGCUUGCAUAGUAUUUAGUUA | 0.231 ± 0.024 | 0.0138 ± 0.0034 | 0.0163 ± 0.0059
UCCUGGAACAGCUUAGCAUAGUAUUUAGUUA | 0.27 ± 0.019 | 0.00815 ± 0.0027 | 0.0218 ± 0.0061
UCCUGGAACAGCAUGCUUAGUAUUUAGUUA | 0.217 ± 0.019 | 0.005 ± 0.0026 | 0.00591 ± 0.0025
UCCUGGAUGUCCUUGCAUAGUAUUUAGUUUA | 0.104 ± 0.015 | 0.00891 ± 0.0035 | 0.00634 ± 0.003
UCCUCCUACAGCUUGCAUAGUAUUUAGUAUA | 0.258 ± 0.028 | 0.00757 ± 0.0027 | 0.00856 ± 0.0035
UCCUGGAACAGGUUGCAUAGUAUAUAGUUA | 0.211 ± 0.023 | 0.00891 ± 0.0023 | 0.0101 ± 0.0045
UCCUGGAUGAUCUUGCAUAGUAUUUAGUUA | 0.145 ± 0.016 | 0.00813 ± 0.003 | 0.0779 ± 0.023
UCCUGGAAGAGCUUGCAUAGUAUUAAGUUA | 0.21 ± 0.023 | 0.00346 ± 0.0028 | 0.00519 ± 0.0018
UCCUCCUUGUGCUUGCAUAGUAUUUAGUUA | 0.157 ± 0.012 | 0.00963 ± 0.002 | 0.0113 ± 0.0034
UCCUGGAUCUGCUUGGAUAGUAUUUAGUUA | 0.165 ± 0.019 | 0.0102 ± 0.0026 | 0.0089 ± 0.0032
UCCUGGAUCAGCUUGCAUAGUAAUAAGUUA | 0.189 ± 0.019 | 0.00409 ± 0.0028 | 0.00234 ± 0.0018
UCCUGGUACAGCUUGCAUAGUAUUAUAGUUA | 0.299 ± 0.034 | 0.00483 ± 0.003 | 0.00555 ± 0.0023

Sequence | pre-steady-state target cleavage rate [1, 3] | pre-steady-state target cleavage rate [1, 4] | pre-steady-state target cleavage rate [2]
UCCUGGAUCAGCAUGCAUAGUAUUUAGAAA | 0.126 ± 0.018 | 0.0038 ± 0.0026 | 0.00356 ± 0.0021
UCCUGGUACAGCGUUGCAUAGUAUUUAGUUA | 0.196 ± 0.027 | 0.0109 ± 0.0053 | 0.00749 ± 0.0028
UCCUCCUACAGCGUGCAUAGUAUUUAGUUA | 0.309 ± 0.021 | 0.00999 ± 0.003 | 0.1 ± 0.026
UCCUGCAUACAGCUUGCAUAGUAUUUAGUUA | 0.554 ± 0.047 | 0.0104 ± 0.0034 | 0.11 ± 0.032
UCCUGGAUCAGCUUGCAUAGUAUCUAGUUA | 0.205 ± 0.02 | 0.00466 ± 0.0024 | 0.0167 ± 0.005
UCCUCCUACAGCUUGCAUAGUAUUUCAGUUA | 0.463 ± 0.073 | 0.0049 ± 0.0029 | 0.00437 ± 0.0022
UCCUCCUACACGAUGCAUAGUAUUUAGUAA | 0.194 ± 0.026 | 0.00362 ± 0.0022 | 0.00453 ± 0.0027
UCCUGGAACAGCGUGCAUAGUAUUUAGUUA | 0.282 ± 0.017 | 0.00797 ± 0.0029 | 0.0168 ± 0.005
UCCUGGUACAGCUUGCAUAGUAUUUUAGUUA | 0.183 ± 0.021 | 0.0144 ± 0.0062 | 0.00849 ± 0.0042
UCCUGGAACUGGUUGCAUAGUAUUUAGUUA | 0.202 ± 0.018 | 0.0046 ± 0.0029 | 0.02 ± 0.0073
UCCUGGUACAGCUUGCAUGUAUUUAGUUA | 0.0383 ± 0.0075 | 0.00417 ± 0.0024 | 0.0036 ± 0.0031
UCCUCCUAUAGCUUGCAUAGUAUUUAGUUA | 0.244 ± 0.015 | 0.00658 ± 0.0019 | 0.0108 ± 0.0034
UCCUGCAUCAGCUUGCAUAGUAUUUAGUUA | 0.322 ± 0.021 | 0.00843 ± 0.0023 | 0.0591 ± 0.011
UCCUCCUACGCUUGCAUAGUAUUUAGUUA | 0.301 ± 0.013 | 0.0071 ± 0.0018 | 0.0821 ± 0.021
UCCUGGAUGAGCUUGCAUAGUAUUUGGUUA | 0.203 ± 0.025 | 0.00663 ± 0.0031 | 0.00713 ± 0.002
UCCUGGAUCAGCUUGCAUAGUAGUUUAGUUA | 0.216 ± 0.02 | 0.00969 ± 0.0027 | 0.0107 ± 0.0033
UCCUGCUACAGCUUGCAUAGUAUUUAGUCA | 0.202 ± 0.033 | 0.00397 ± 0.0022 | 0.00386 ± 0.0017
UCCUGGAUGUGCUUGCAUAGUAUAAAGUUA | 0.0611 ± 0.011 | 0.00318 ± 0.0025 | 0.00378 ± 0.0034
UCCUGCUACAGCAUGCAUAGUUUUUAGUUA | 0.114 ± 0.019 | 0.00396 ± 0.0036 | 0.00363 ± 0.0018
UCCUGGUUCAGCUUGCAUAGUAUUUAGUUA | 0.23 ± 0.022 | 0.0108 ± 0.0032 | 0.0765 ± 0.018
UCCUGGAUCACCUUGCAUAGUAUUAAGUUA | 0.201 ± 0.034 | 0.00424 ± 0.0023 | 0.00509 ± 0.0039
UCCUGCUACAGCUUGACAUAGUAUUUAGUUA | 0.226 ± 0.018 | 0.00448 ± 0.0026 | 0.00916 ± 0.0026
UCCUCCUAGAGCAUGCAUAGUAUUUAGUUA | 0.2 ± 0.019 | 0.00564 ± 0.0018 | 0.0163 ± 0.0058
UCCUGCAACAGCUUGCAUAGUAUUAAGUUA | 0.344 ± 0.039 | 0.00432 ± 0.0031 | 0.00881 ± 0.0022

Source: the supplement of paper PMC10338343
